Measured values from the supplement of paper PMC4466140.

Biological target: AgAbp1
Assay: SPOT peptide array binding signal intensity (averaged, normalized) (arbitrary units (background-subtracted, floor 0; scale differs between SH3 domains)); higher = stronger binding of the SH3 domain to the peptide
Method: (§1)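 GST-tagged SH3 domains from S. cerevisiae (Sc), A. gossypii (Ag), C. albicans (Ca) and S. pombe (Sp) were incubated at 10 ug/ml overnight at 4 C on cellulose SPOT membranes carrying 292 synthetic 15-mer peptides mined from the S. cerevisiae proteome (cysteines replaced by serines). Binding was detected with anti-GST antibody, HRP secondary and chemiluminescence, quantified with Genespotter, and reported as normalized spot intensities averaged over biological replicates.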

Binder | SPOT peptide array binding signal intensity
RPPRPPPKPLHLRTE | 1720

Biological target: AgBbc1
Assay: as above
Method: as §1

Binder | SPOT peptide array binding signal intensity
RPPRPPPKPLHLRTE | 559

Biological target: AgBem1-D1
Assay: as above
Method: as §1

Binder | SPOT peptide array binding signal intensity
RPPRPPPKPLHLRTE | 113

Biological target: AgBzz1-D1
Assay: as above
Method: as §1

Binder | SPOT peptide array binding signal intensity
RPPRPPPKPLHLRTE | 270

Biological target: AgBzz1-D2
Assay: as above
Method: as §1

Binder | SPOT peptide array binding signal intensity
RPPRPPPKPLHLRTE | 69

Biological target: AgCyk3
Assay: as above
Method: as §1

Binder | SPOT peptide array binding signal intensity
RPPRPPPKPLHLRTE | ≤ 0

Biological target: AgFus1
Assay: as above
Method: as §1

Binder | SPOT peptide array binding signal intensity
RPPRPPPKPLHLRTE | 5.5

Biological target: AgHof1
Assay: as above
Method: as §1

Binder | SPOT peptide array binding signal intensity
RPPRPPPKPLHLRTE | 50

Biological target: AgHse1
Assay: as above
Method: as §1

Binder | SPOT peptide array binding signal intensity
RPPRPPPKPLHLRTE | 178

Biological target: AgLsb1
Assay: as above
Method: as §1

Binder | SPOT peptide array binding signal intensity
RPPRPPPKPLHLRTE | 27

Biological target: AgLsb4
Assay: as above
Method: as §1

Binder | SPOT peptide array binding signal intensity
RPPRPPPKPLHLRTE | 52

Biological target: AgMyo5
Assay: as above
Method: as §1

Binder | SPOT peptide array binding signal intensity
RPPRPPPKPLHLRTE | 8.25

Biological target: AgNbp2
Assay: as above
Method: as §1

Binder | SPOT peptide array binding signal intensity
RPPRPPPKPLHLRTE | 1310

Biological target: AgRvs167
Assay: as above
Method: as §1

Binder | SPOT peptide array binding signal intensity
RPPRPPPKPLHLRTE | 12.3

Biological target: AgSho1
Assay: as above
Method: as §1

Binder | SPOT peptide array binding signal intensity
RPPRPPPKPLHLRTE | 836

Biological target: AgSla1-D1-D2
Assay: as above
Method: as §1

Binder | SPOT peptide array binding signal intensity
RPPRPPPKPLHLRTE | 28

Biological target: AgSla1-D3
Assay: as above
Method: as §1

Binder | SPOT peptide array binding signal intensity
RPPRPPPKPLHLRTE | 14

Biological target: CaAbp1-D1
Assay: as above
Method: as §1

Binder | SPOT peptide array binding signal intensity
RPPRPPPKPLHLRTE | 913

Biological target: CaAbp1-D2
Assay: as above
Method: as §1

Binder | SPOT peptide array binding signal intensity
RPPRPPPKPLHLRTE | 4480

Biological target: CaBbc1
Assay: as above
Method: as §1

Binder | SPOT peptide array binding signal intensity
RPPRPPPKPLHLRTE | 626

Biological target: CaBem1-D1
Assay: as above
Method: as §1

Binder | SPOT peptide array binding signal intensity
RPPRPPPKPLHLRTE | 314

Biological target: CaBzz1-D1
Assay: as above
Method: as §1

Binder | SPOT peptide array binding signal intensity
RPPRPPPKPLHLRTE | 1940

Biological target: CaBzz1-D2
Assay: as above
Method: as §1

Binder | SPOT peptide array binding signal intensity
RPPRPPPKPLHLRTE | 405

Biological target: CaCyk3
Assay: as above
Method: as §1

Binder | SPOT peptide array binding signal intensity
RPPRPPPKPLHLRTE | 29

Biological target: CaFus1
Assay: as above
Method: as §1

Binder | SPOT peptide array binding signal intensity
RPPRPPPKPLHLRTE | 61.5

Biological target: CaHof1
Assay: as above
Method: as §1

Binder | SPOT peptide array binding signal intensity
RPPRPPPKPLHLRTE | 1

Biological target: CaHse1
Assay: as above
Method: as §1

Binder | SPOT peptide array binding signal intensity
RPPRPPPKPLHLRTE | 1310

Biological target: CaLsb1
Assay: as above
Method: as §1

Binder | SPOT peptide array binding signal intensity
RPPRPPPKPLHLRTE | 0.5

Biological target: CaLsb4
Assay: as above
Method: as §1

Binder | SPOT peptide array binding signal intensity
RPPRPPPKPLHLRTE | 1080

Biological target: CaMyo5
Assay: as above
Method: as §1

Binder | SPOT peptide array binding signal intensity
RPPRPPPKPLHLRTE | 2

Biological target: CaNbp2
Assay: as above
Method: as §1

Binder | SPOT peptide array binding signal intensity
RPPRPPPKPLHLRTE | 567

Biological target: CaRvs167
Assay: as above
Method: as §1

Binder | SPOT peptide array binding signal intensity
RPPRPPPKPLHLRTE | 67

Biological target: CaRvs167-3
Assay: as above
Method: as §1

Binder | SPOT peptide array binding signal intensity
RPPRPPPKPLHLRTE | 4.75

Biological target: CaSho1
Assay: as above
Method: as §1

Binder | SPOT peptide array binding signal intensity
RPPRPPPKPLHLRTE | 148

Biological target: CaSla1-D1-D2
Assay: as above
Method: as §1

Binder | SPOT peptide array binding signal intensity
RPPRPPPKPLHLRTE | 1990

Biological target: CaSla1-D3
Assay: as above
Method: as §1

Binder | SPOT peptide array binding signal intensity
RPPRPPPKPLHLRTE | 97.5

Biological target: ScAbp1
Assay: as above
Method: as §1

Binder | SPOT peptide array binding signal intensity
RPPRPPPKPLHLRTE | 3670

Biological target: ScBbc1
Assay: as above
Method: as §1

Binder | SPOT peptide array binding signal intensity
RPPRPPPKPLHLRTE | 57.5

Biological target: ScBem1-D1
Assay: as above
Method: as §1

Binder | SPOT peptide array binding signal intensity
RPPRPPPKPLHLRTE | 4

Biological target: ScBzz1-D1
Assay: as above
Method: as §1

Binder | SPOT peptide array binding signal intensity
RPPRPPPKPLHLRTE | 49

Biological target: ScBzz1-D2
Assay: as above
Method: as §1

Binder | SPOT peptide array binding signal intensity
RPPRPPPKPLHLRTE | 26

Biological target: ScCyk3
Assay: as above
Method: as §1

Binder | SPOT peptide array binding signal intensity
RPPRPPPKPLHLRTE | 1

Biological target: ScFus1
Assay: as above
Method: as §1

Binder | SPOT peptide array binding signal intensity
RPPRPPPKPLHLRTE | 8

Biological target: ScHof1
Assay: as above
Method: as §1

Binder | SPOT peptide array binding signal intensity
RPPRPPPKPLHLRTE | 0.5

Biological target: ScHse1
Assay: as above
Method: as §1

Binder | SPOT peptide array binding signal intensity
RPPRPPPKPLHLRTE | 131

Biological target: ScLsb1
Assay: as above
Method: as §1

Binder | SPOT peptide array binding signal intensity
RPPRPPPKPLHLRTE | 90

Biological target: ScLsb2
Assay: as above
Method: as §1

Binder | SPOT peptide array binding signal intensity
RPPRPPPKPLHLRTE | 8

Biological target: ScLsb3
Assay: as above
Method: as §1

Binder | SPOT peptide array binding signal intensity
RPPRPPPKPLHLRTE | 2810

Biological target: ScLsb4
Assay: as above
Method: as §1

Binder | SPOT peptide array binding signal intensity
RPPRPPPKPLHLRTE | 58

Biological target: ScMyo3
Assay: as above
Method: as §1

Binder | SPOT peptide array binding signal intensity
RPPRPPPKPLHLRTE | 72.8

Biological target: ScMyo5
Assay: as above
Method: as §1

Binder | SPOT peptide array binding signal intensity
RPPRPPPKPLHLRTE | 163

Biological target: ScNbp2
Assay: as above
Method: as §1

Binder | SPOT peptide array binding signal intensity
RPPRPPPKPLHLRTE | 1770

Biological target: ScPex13
Assay: as above
Method: as §1

Binder | SPOT peptide array binding signal intensity
RPPRPPPKPLHLRTE | 1500

Biological target: ScRvs167
Assay: as above
Method: as §1

Binder | SPOT peptide array binding signal intensity
RPPRPPPKPLHLRTE | 375

Biological target: ScSho1
Assay: as above
Method: as §1

Binder | SPOT peptide array binding signal intensity
RPPRPPPKPLHLRTE | 1530

Biological target: ScSla1-D1-D2
Assay: as above
Method: as §1

Binder | SPOT peptide array binding signal intensity
RPPRPPPKPLHLRTE | 2390

Biological target: ScSla1-D3
Assay: as above
Method: as §1

Binder | SPOT peptide array binding signal intensity
RPPRPPPKPLHLRTE | 4.5

Biological target: SpAbp1-D1
Assay: as above
Method: as §1

Binder | SPOT peptide array binding signal intensity
RPPRPPPKPLHLRTE | 2570

Biological target: SpBbc1
Assay: as above
Method: as §1

Binder | SPOT peptide array binding signal intensity
RPPRPPPKPLHLRTE | 6

Biological target: SpBzz1-D1
Assay: as above
Method: as §1

Binder | SPOT peptide array binding signal intensity
RPPRPPPKPLHLRTE | 1060

Biological target: SpBzz1-D2
Assay: as above
Method: as §1

Binder | SPOT peptide array binding signal intensity
RPPRPPPKPLHLRTE | 43
NILKRRPLKLEAPSK | ≤ 0

Biological target: SpCyk3
Assay: as above
Method: as §1

Binder | SPOT peptide array binding signal intensity
RPPRPPPKPLHLRTE | ≤ 0
NILKRRPLKLEAPSK | ≤ 0

Biological target: SpHof1
Assay: as above
Method: as §1

Binder | SPOT peptide array binding signal intensity
RPPRPPPKPLHLRTE | 65
NILKRRPLKLEAPSK | 48.8

Biological target: SpHof1-2
Assay: as above
Method: as §1

Binder | SPOT peptide array binding signal intensity
RPPRPPPKPLHLRTE | 15.5
NILKRRPLKLEAPSK | ≤ 0

Biological target: SpHof1-3
Assay: as above
Method: as §1

Binder | SPOT peptide array binding signal intensity
RPPRPPPKPLHLRTE | 237
NILKRRPLKLEAPSK | 699

Biological target: SpHse1
Assay: as above
Method: as §1

Binder | SPOT peptide array binding signal intensity
RPPRPPPKPLHLRTE | 216
NILKRRPLKLEAPSK | 1400

Biological target: SpLsb1
Assay: as above
Method: as §1

Binder | SPOT peptide array binding signal intensity
RPPRPPPKPLHLRTE | 582
NILKRRPLKLEAPSK | 1

Biological target: SpLsb4
Assay: as above
Method: as §1

Binder | SPOT peptide array binding signal intensity
RPPRPPPKPLHLRTE | 1950
NILKRRPLKLEAPSK | 3.5

Biological target: SpMyo1
Assay: as above
Method: as §1

Binder | SPOT peptide array binding signal intensity
RPPRPPPKPLHLRTE | 318
NILKRRPLKLEAPSK | ≤ 0

Biological target: SpNbp2
Assay: as above
Method: as §1

Binder | SPOT peptide array binding signal intensity
RPPRPPPKPLHLRTE | 22
NILKRRPLKLEAPSK | 58

Biological target: SpPex13
Assay: as above
Method: as §1

Binder | SPOT peptide array binding signal intensity
RPPRPPPKPLHLRTE | 17
NILKRRPLKLEAPSK | ≤ 0

Biological target: SpRvs167
Assay: as above
Method: as §1

Binder | SPOT peptide array binding signal intensity
RPPRPPPKPLHLRTE | 865
NILKRRPLKLEAPSK | 1.33

Biological target: SpSla1-D1-D2
Assay: as above
Method: as §1

Binder | SPOT peptide array binding signal intensity
RPPRPPPKPLHLRTE | 13.5
NILKRRPLKLEAPSK | 2

Biological target: SpSla1-D3
Assay: as above
Method: as §1

Binder | SPOT peptide array binding signal intensity
RPPRPPPKPLHLRTE | 4
NILKRRPLKLEAPSK | ≤ 0
